These results are taken from PubChem BioAssay (Tox21).

Inconclusive results are not listed. A call without a number means that no potency is given here. Unmarked numbers belong to inactive results. Calls of active or inactive are those of the source. Calls come from the whole dose curve; as a rule, active = well fitted activation curve with a large enough effect in the repeat runs; inconclusive = weak or mixed curves; inactive = flat fitted curve, though single readings scatter.
Potency is the fitted concentration of half-maximal effect.

The assay can be described thus: A CellTox Green Cytotoxicity Assay to monitor cytotoxicity in HepG2 cells - 8 hour (AID 1224890). Note: nearly all actives have a fitted effect of over 45% in size. The note with it: CellTox Green fluorescence; series mostly up to 76.8 µM. The source says:
National Center for Advancing Translational Sciences [NCATS]
NIH Chemical Genomics Center [NCGC]
U.S. Environmental Protection Agency [EPA]
National Institutes of Environmental Health Sciences [NIEHS]
National Toxicology Program [NTP]
Cell-based models are critical for drug discovery. Determining the natural cytotoxic effects resulting from test compounds is an essential research activity. A CellTox Green Cytotoxicity Assay to monitor cytotoxicity in real time of continues cell culture during 40 hours of the compound treatment was used to screen Tox21 10K library compounds in HepG2 cells. CellTox Green Cytotoxicity Assay is a nonlytic, homogeneous, biofluorescent method to measure cytotoxicity in cell culture after experimental manipulation. The assay system uses a proprietary asymmetric cyanine dye that is excluded from viable cells but preferentially stains the dead cell's DNA. […] Viable cells produce no appreciable increases in fluorescence. Therefore, the fluorescence signal produced by the binding interaction with dead cell DNA is proportional to cytotoxicity.
The mixture of HepG2 cell suspension and reagents were dispensed at 600cells/6 ul/well in 1536-well tissue culture treated black solid bottom plates using a Multidrop dispenser. After the assay plates were incubated at a 37 C/5% CO2 incubator for 5 hours, 23 nL of compounds dissolved in DMSO, positive and negative controls was transferred to the assay plate by a pintool work station. The plates were incubated at 37 C for 40 hours. The fluorescence intensity were measured at 0h, 8h, 16h, 24h, 32h and 40h time points using ViewLux plate reader during compound treatment.
As to `O=C(c1ccc(F)cc1)C1CCN(CCn2c(=S)[nH]c3ccccc3c2=O)CC1`, the Potency entry was “inactive”.

With `C=C1C(=C/C=C2\CCC[C@]3(C)[C@@H]([C@H](C)/C=C/[C@@H](O)C4CC4)CC[C@@H]23)C[C@@H](O)C[C@@H]1O`, the Potency result was “inactive”.

On to `O=C(Nc1ccc(S(=O)(=O)N2CCOCC2)cc1)c1cc(Cl)ccc1NS(=O)(=O)c1ccc(Cl)s1`, for which the Potency is 26.8 µM (active).

On to `Cc1[nH]c(C)c(Cl)c(=O)c1Cl`, for which the cytotoxicity increase was -4.87% [at 15.8 µM].

Take `ClCCOCCOCCCl`: the Potency entry is “inactive”.

As for `CN1CCN(C(c2ccccc2)c2ccccc2)CC1`, the Potency entry was “inactive”.

With `COC(C)OC`, the Potency result was “inactive”.

With `CCCCC/C=C\C/C=C\CCCCCCCC(=O)NC(C)c1ccccc1` (stereo not given), the Potency entry is “inactive”.

`CC1=CC[C@H](C(C)C)C=C1`: the Potency entry is “inactive”.

In the case of `C=C1[C@H]2CC[C@@H]3[C@H]2C(C)(C)CCC[C@]13C`, the Potency result is “inactive”.

For `OC(C#CCN1CCCC1)(c1ccccc1)c1ccccc1`, the Potency entry is “inactive”.

With `Cc1ccc(C(C)OC(=O)C2(C)CCC(C(=O)O)C2(C)C)cc1` (stereo not given), the Potency result is “inactive”.

As for `C=CC1CC2C=CC1C2` (stereo not given), the Potency entry is “inactive”.

Turning to `C/C=C(/C(=C/C)c1ccc(OC(C)=O)cc1)c1ccc(OC(C)=O)cc1`, the Potency entry was “inactive”.

As to `CC(=O)c1ccc2c(c1)N(CCCN(C)C)c1ccccc1S2`, the Potency entry was “inactive”.

`CC[N+](C)(CC)CCOC(=O)C(O)(c1ccccc1)C1CCCCC1` (stereo not given): the Potency result was “inactive”.

For `NCc1ccccc1Sc1ccccc1CO`, the Potency entry was “inactive”.

With `NCCCN1CCOCC1`, the Potency entry was “inactive”.

Take `C=CC(=O)OCCOCCOC(=O)C=C`: the Potency entry was “inactive”.

As to `O=C(O)C(S)C(S)C(=O)O` (stereo not given), the Potency result is “inactive”.

Regarding `CN(C)CCOC(c1ccccc1)c1ccc(Br)cc1` (stereo not given), the Potency entry was “inactive”.

`CO[C@@H]1[C@H](OC(=O)/C=C/C=C/C=C/C=C/C(=O)O)CC[C@]2(CO2)[C@H]1[C@@]1(C)O[C@@H]1CC=C(C)C`: the Potency entry was “inactive”.

For the compound `Brc1c2ccccc2c(Br)c2ccccc12`, the cytotoxicity increase is 2.74% [at 6.97 µM].

As to `CC(=O)NO`, the Potency entry was “inactive”.

In the case of `CC(=O)[O][Al]`, the Potency result was “inactive”.

With `C=C(C)C(=O)OCC`, the Potency result is “inactive”.

`Nc1cccc([N+](=O)[O-])c1`: the Potency result was “inactive”.

On to `CCC(Cl)CCC(Cl)C(Cl)CC(Cl)C(Cl)C(Cl)CCl` (stereo not given), for which the Potency entry is “inactive”.

`Nc1cc(C(=O)O)c(O)c(S(=O)(=O)O)c1`: the Potency entry is “inactive”.

As to `CC(=O)c1cccc([N+](=O)[O-])c1`, the Potency result was “inactive”.

For `CC(C)(O)c1ccc(CNC(=O)c2cccnc2Oc2ccc(F)cc2)cc1`, the Potency result is “inactive”.

On to `COc1ccc(S(=O)(=O)N2C(=O)[C@@](c3ccccc3OC)(N3C[C@H](O)C[C@H]3C(=O)N(C)C)c3cc(Cl)ccc32)c(OC)c1`, for which the Potency entry was “inactive”.

As to `O=C1OC(=O)C2C3C=CC(C3)C12` (stereo not given), the Potency result was “inactive”.

Take `O=C(CS)Nc1ccccc1`: the Potency entry was “inactive”.

For `O=C(O)CNCC(=O)O`, the cytotoxicity increase is 3.91% [at 6.97 µM].

As to `CCC(=O)O[C@]1(C(=O)CCl)[C@@H](C)C[C@H]2[C@@H]3CCC4=CC(=O)C=C[C@]4(C)[C@@]3(F)[C@@H](O)C[C@@]21C`, the Potency entry is “inactive”.

With `c1cc(CCCc2ccncc2)ccn1`, the Potency result is “inactive”.

For `C=CC(=O)OCCOCCOCCOCCOC(=O)C=C`, the Potency result was “inactive”.

Regarding `CCOC(=O)NCCOc1ccc(Oc2ccccc2)cc1`, the Potency entry was “inactive”.

Regarding `CC(C)(C)OCC1CO1` (stereo not given), the Potency entry is “inactive”.
